The values below come from PubChem BioAssay (EPA / NIEHS).

Broadly, the AC50 is the concentration giving half of the maximal activity seen.

Results filed as inconclusive are left out. Active and inactive are the calls of the source. How the source made its calls: active means hit-call score of the fitted dose curve at least 0.9, where 1 is the maximum; inconclusive means response in the unintended direction; inactive means score below 0.9.

The test deals with human Phosphodiesterase 10 (PDE10), PDE10A (gene 10846) (UniProt Q9Y233). Kind of test: NVS_ENZ_hPDE10: NovaScreen (NVS) Enzymatic Assay for human Phosphodiesterase 10 (PDE10) (AID 2283195). On the procedure: NVS_ENZ_hPDE10 is a biochemical, single-readout assay that uses extracted gene-proteins in a cell-free assay. Measurements were taken 1 hour after chemical dosing in a 384-well plate.NVS_ENZ_hPDE10 is one of one assay component(s) measured or calculated from the NVS_ENZ_hPDE10 assay. It is designed to make measurements of enzyme activity, a form of enzyme reporter, as detected with fluorescence intensity signals by Fluorescence and electrophoretic mobility shift technology.Data from the assay component NVS_ENZ_hPDE10 was analyzed into 1 assay endpoint. This assay endpoint, NVS_ENZ_hPDE10, was analyzed in the positive analysis fitting direction relative to DMSO as the negative control and baseline of activity. Using a type of enzyme reporter, loss-of-signal activity can be used to understand changes in the enzymatic activity as they relate to the gene PDE10A. Furthermore, this assay endpoint can be referred to as a primary readout, because this assay has produced multiple assay endpoints where this one serves a enzymatic activity function. To generalize the intended target to other relatable targets, this assay endpoint is annotated to the esterase intended target family, where the subfamily is phosphodiesterase.
human Phosphodiesterase 10 (PDE10), PDE10A (gene 10846), sequence (Q9Y233 whole entry, looked up): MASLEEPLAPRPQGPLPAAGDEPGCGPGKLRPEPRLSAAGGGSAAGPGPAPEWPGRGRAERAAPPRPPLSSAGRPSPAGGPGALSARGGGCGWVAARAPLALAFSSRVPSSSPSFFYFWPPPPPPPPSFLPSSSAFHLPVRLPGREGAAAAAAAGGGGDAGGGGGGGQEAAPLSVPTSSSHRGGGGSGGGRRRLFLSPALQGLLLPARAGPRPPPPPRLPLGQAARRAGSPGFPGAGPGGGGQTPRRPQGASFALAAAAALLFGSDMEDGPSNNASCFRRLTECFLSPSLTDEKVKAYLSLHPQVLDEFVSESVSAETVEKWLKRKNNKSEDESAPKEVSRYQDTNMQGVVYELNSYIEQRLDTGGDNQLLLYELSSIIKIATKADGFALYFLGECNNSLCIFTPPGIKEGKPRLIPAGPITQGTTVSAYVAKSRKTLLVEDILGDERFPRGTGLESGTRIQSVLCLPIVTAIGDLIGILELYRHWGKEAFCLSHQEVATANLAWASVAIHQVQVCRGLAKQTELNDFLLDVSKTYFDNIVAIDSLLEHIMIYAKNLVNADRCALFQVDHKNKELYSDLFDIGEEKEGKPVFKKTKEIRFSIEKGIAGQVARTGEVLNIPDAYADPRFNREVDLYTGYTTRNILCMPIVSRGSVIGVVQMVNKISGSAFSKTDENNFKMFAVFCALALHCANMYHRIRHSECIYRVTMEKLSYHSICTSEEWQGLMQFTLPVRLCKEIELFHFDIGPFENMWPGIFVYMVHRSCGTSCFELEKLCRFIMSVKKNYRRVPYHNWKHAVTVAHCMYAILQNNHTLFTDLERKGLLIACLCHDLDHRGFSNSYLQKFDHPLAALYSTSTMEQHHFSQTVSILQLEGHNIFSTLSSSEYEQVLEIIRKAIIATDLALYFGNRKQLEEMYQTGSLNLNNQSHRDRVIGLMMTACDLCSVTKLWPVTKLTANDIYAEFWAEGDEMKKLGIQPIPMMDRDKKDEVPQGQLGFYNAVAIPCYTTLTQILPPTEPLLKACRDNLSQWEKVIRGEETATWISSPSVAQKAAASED
Binding assays used specific radioligands (tritiated, iodinated) with non-radioactive competitive displacement ligands in agonist or antagonist protocols (as indicated) and various reference compounds and inhibitors to titrate specific binding to receptors and transporters. Most enzyme assays (CYPs, kinases, phosphatases, proteases, HDACs) used recombinant protein and specific substrates (fluorescence mostly, some colorimetric and radioactive) and inhibitors, followed by a biochemical separation of substrate and product. All assays for the biochemical HTS were initially run in duplicate at a single concentration (10 uM for CYP450 assays and 25 uM for all others). Assay-chemical combinations meeting a pre-defined threshold (e.g., 30% inhibition and other criteria defined below) were then run in singleton concentration-response format with maximum concentration of 20 uM for CYPs and 50 uM for all others. Each assay was run with positive and negative controls, and concurrent controls on every plate. The follow-up (secondary) screen tested active chemical-pairs in concentration series, as well as a few additional assays not tested in the primary screen, some selected negative inactives, and several cases re-run in the concentration series for confirmatory purposes.
For `S=c1[nH][nH]c(=S)s1`, the compound was classed as inactive. Turning to `CC(C)(C)c1cc(CCC(=O)OCCSCCOC(=O)CCc2cc(C(C)(C)C)c(O)c(C(C)(C)C)c2)cc(C(C)(C)C)c1O`, the result was inactive. With `Brc1cc(Br)cc(Br)c1`, the result was inactive. In the case of `COc1ccccc1NC(=O)CC(C)=O`, the AC50 is 7.87 µM (active). For the compound `CC1(C)[C@H](C=C(Cl)Cl)[C@H]1C(=O)OCc1cccc(Oc2ccccc2)c1`, the AC50 is 25 µM (active). On the same count and under the same terms, the result for `O=C(c1ccc(OCCN2CCCCC2)cc1)c1c(-c2ccc(O)cc2)sc2cc(O)ccc12` reads 25 µM (active).

`CCC(CC)CO`: the call was inactive. Turning to `CCCCCCOC(C)=O`, the compound was called inactive. On the same count and under the same terms, the result for `N#CCCNCCC#N` reads “inactive”. On to `OCCCO`, for which the AC50 was 16.1 µM (active). Consider `CC(O)COCC(C)O` (centres undefined), for which the compound was classed as inactive.

For `CCO[Si](CCC#N)(OCC)OCC`, the outcome was inactive. Consider `CC/C(=C(\c1ccccc1)c1ccc(OCCN(C)C)cc1)c1ccccc1`, for which the AC50 is 22.9 µM (active). Regarding `CCOC(=O)CCCCCCCCC(=O)OCC`, the compound was called inactive.
